This note sets out measurements from PubChem BioAssay (Tox21).

Values joined by “and” are separate entries in the source; they are usually repeats but may differ in a detail not shown here. Equal entries are not always repeated. Records with an inconclusive call do not appear. A number with no mark means an inactive call. Active and inactive are the calls of the source. Calls follow the shape of the full dose curve.
% is scaled to controls: 0 for no effect and ±100 for the full control effect; potency is read from the fitted curve at half-maximal effect.

This test in a line: p53 small molecule agonists, cell-based qHTS assay: qHTS cell viability counter screen (AID 1963581). Also: nearly all actives have a fitted effect of over 45% in size. The note with it: p53RE-bla HCT-116 viability, ATP luminescence, 16 h; series mostly up to 66 µM; activity change, negative = cytotoxicity: at the top concentration. The text has this: National Center for Advancing Translational Sciences [NCATS]
Division of Preclinical Innovation [DPI]
U.S. Environmental Protection Agency [EPA]
National Institutes of Environmental Health Sciences [NIEHS]
National Toxicology Program [NTP]
U.S. Food and Drug Administration [FDA]
p53, a tumor suppressor protein, is activated following cellular insult, including DNA damage and other cellular stresses. The activation of p53 regulates cell fate by inducing DNA repair, cell cycle arrest, apoptosis, or cellular senescence. The activation of p53, therefore, is a good indicator of DNA damage and other cellular stresses. The CellSensor p53RE-bla HCT-116 cell line (Invitrogen) contains a stably integrated beta-lactamase reporter gene under control of the p53 response elements. The activation of the reporter gene under culture conditions can be detected by fluorescence intensity. This cell line was used to screen the Tox21 compound library in a 1536-well plate format and to identify agonists that activate the p53 signaling pathway. The cytotoxicity of the Tox21 compound library against the p53 RE-bla HCT-116 cell line was tested in parallel by measuring the intra cellular ATP content in the same wells.
Tox21 Assay Protocol Summary:
The p53RE-bla cells were dispensed at 4,000 cells/5 ul/well in 1536-well black wall/clear bottom plates using a Multidrop dispenser. After the assay plates were incubated at a 37 C/5% CO2 incubator for 5 hours, 23 nL of compounds dissolved in DMSO, positive controls or DMSO only was transferred to the assay plate by a pin tool. The plates were incubated at 37 C for 16 hours. After 1 uL of LiveBLAzerTM B/G FRET substrate was added using a Flying Reagent Dispenser, the plates were incubated at room temperature for 2 hours, and fluorescence intensity was measured by an Envision plate reader. For cell viability readout that measures cytotoxicity, 4 ul/well of CellTiter-Glo reagent was added into the assay plates using a Flying Reagent Dispenser. After 30 min incubation at room temperature, the luminescence intensity in the plates was measured using a ViewLux plate reader.
As for `CC(O)CC(C)O` (stereo not given), the “activity change, negative = cytotoxicity” value was 5.45%.

Consider `CCCOC(OCCC)OCCC`, for which the “activity change, negative = cytotoxicity” value was 4.31%.

For the compound `CCCCCOC(=O)COc1cc(N2C(=O)C3=C(CCCC3)C2=O)c(F)cc1Cl`, the “activity change, negative = cytotoxicity” value was -0.46%.

Regarding `CCCCCCCC/C=C\CCCCCCCC(=O)OCC`, the “activity change, negative = cytotoxicity” value is -3.48%.

For the compound `CCCCCCC(=O)c1ccccc1`, the “activity change, negative = cytotoxicity” value is 16.7%.

Take `O=C(O)CCCCCCCCCCCBr`: the “activity change, negative = cytotoxicity” value was -5.67%.

With `N[C@@H](CS)C(=O)O`, the “activity change, negative = cytotoxicity” value is -0.398%.

With `Cc1ccc(C(C)(C)C)c(O)c1`, the Potency result is “inactive”.

In the case of `Oc1ccc(CCNCCCCCCNCCc2ccccc2)cc1O`, the “activity change, negative = cytotoxicity” value is 1.34% [at 30.3 µM].

Turning to `CCNCCO`, the “activity change, negative = cytotoxicity” value is -11.2%.

In the case of `O=C1NCCN1CCN1CCC(c2cn(-c3ccc(F)cc3)c3ccc(Cl)cc23)CC1`, the “activity change, negative = cytotoxicity” value is -0.079% [at 30.3 µM].

On to `Brc1cc(Br)c(Oc2cc(Br)c(Br)cc2Br)cc1Br`, for which the “activity change, negative = cytotoxicity” value is 0.089% [at 30.3 µM].

With `N#C/C(=C1/SC[C@@H](c2ccc(Cl)cc2Cl)S1)n1ccnc1`, the “activity change, negative = cytotoxicity” value is 0.738% [at 30.3 µM].

On to `CCC(C)(C)c1cc(O)c(C(C)(C)CC)cc1O`, for which the “activity change, negative = cytotoxicity” value is 6.89%.

With `CCCC(=O)O[C@]1(C(=O)COC(=O)CC)CC[C@H]2[C@@H]3CCC4=CC(=O)CC[C@]4(C)[C@H]3[C@@H](O)C[C@@]21C`, the activity change, negative = cytotoxicity was -11% [at 13.5 µM].

As to `COC(=O)CSc1cc(N=c2sc(=O)n3n2CCCC3)c(F)cc1Cl`, the “activity change, negative = cytotoxicity” value was -14.5%.

With `CN(C)c1ccc(SC#N)cc1`, the “activity change, negative = cytotoxicity” value is 4.11%.

As to `CC(=O)Nc1ccc(S(=O)(=O)Nc2ccc([N+](=O)[O-])cc2)cc1`, the “activity change, negative = cytotoxicity” value is 6.8% [at 30.3 µM].

For the compound `O=C(N/N=C/c1ccc([N+](=O)[O-])o1)c1ccc(O)cc1`, the “activity change, negative = cytotoxicity” value is -2.24% [at 30.3 µM].

In the case of `C[C@H]1O[C@@H](O[C@H]2[C@@H](O)C[C@H](O[C@H]3[C@@H](O)C[C@H](O[C@H]4CC[C@@]5(C)[C@H](CC[C@@H]6[C@@H]5C[C@@H](O)[C@]5(C)[C@@H](C7=CC(=O)OC7)CC[C@]65O)C4)O[C@@H]3C)O[C@@H]2C)C[C@H](O)[C@@H]1O`, the Potency was 102 nM (active) and 90.3 nM (active).

Take `CCOc1ccccc1OCCN[C@H](C)Cc1ccc(OC)c(S(N)(=O)=O)c1`: the “activity change, negative = cytotoxicity” value is 16.1% [at 30.3 µM].

With `O=C(Cl)c1c(Cl)cccc1Cl`, the “activity change, negative = cytotoxicity” value was -0.34%.

For the compound `CC(=O)SCC(CC(=O)c1ccc(C)cc1)C(=O)O` (stereo not given), the “activity change, negative = cytotoxicity” value was -0.37% [at 30.3 µM].

`C=C(C)C(=O)OCCOCCOC(=O)C(=C)C`: the “activity change, negative = cytotoxicity” value was 2.94%.

Take `N=C1N=C(N)c2cc3ccccc3cc21`: the Potency is 23.6 µM (active).

Regarding `CCC1(C)CC(=O)NC1=O` (stereo not given), the “activity change, negative = cytotoxicity” value is 7.36% [at 30.3 µM].

Regarding `CN(C)CCCN1c2ccccc2CCc2ccc(Cl)cc21`, the “activity change, negative = cytotoxicity” value was 15.8% [at 30.3 µM].

For the compound `CCCCCCCCCCl`, the “activity change, negative = cytotoxicity” value was -10.6%.

For the compound `C[C@H](CS)C(=O)N1CCC[C@H]1C(=O)O`, the “activity change, negative = cytotoxicity” value was -14.1% [at 30.3 µM].

As to `O=C(c1ccccc1)C1CCCCC1`, the “activity change, negative = cytotoxicity” value was -10.2%.

Take `COC(=O)CC(C)=O`: the “activity change, negative = cytotoxicity” value is 1.9%.

Turning to `O=C(c1ccccc1)c1ccc(O)cc1O`, the Potency entry is “inactive”.

Take `CCCCCCCCCCCCSCCOCCO`: the “activity change, negative = cytotoxicity” value was -3.61% [at 30.3 µM].

As to `C=CCCCCCC`, the “activity change, negative = cytotoxicity” value is -23.5%.

Turning to `Cc1c(C(=O)NN2CCCCC2)nn(-c2ccc(Cl)cc2Cl)c1-c1ccc(Cl)cc1`, the “activity change, negative = cytotoxicity” value is -28.7% [at 30.3 µM].

`Oc1cc2c(cc1O)[C@H]1c3ccc(O)c(O)c3OC[C@@]1(O)C2`: the “activity change, negative = cytotoxicity” value was -5.4%.

For `O=C1[C@@H]2[C@H]3CC[C@H](C3)[C@@H]2C(=O)N1CCCCN1CCN(c2ncccn2)CC1`, the “activity change, negative = cytotoxicity” value is 3.16% [at 30.3 µM].

`COC(C(=O)O)c1ccccc1` (stereo not given): the “activity change, negative = cytotoxicity” value is 2.09%.

Turning to `CC(C)O.CC(C)O.CCOC(=O)/C=C(\C)O.CCOC(=O)/C=C(\C)O.[Ti]`, the “activity change, negative = cytotoxicity” value was -8.35%.

As to `C[C@H]1C[C@H]2[C@@H]3CCC4=CC(=O)C=C[C@]4(C)[C@@]3(Cl)[C@@H](O)C[C@]2(C)[C@@]1(O)C(=O)CO`, the “activity change, negative = cytotoxicity” value was -0.862% [at 30.3 µM].
